# Measurements published in PubChem BioAssay AID449762 (Southern Research Specialized Biocontainment Screening …, 2010).
# The campaign covered roughly 330,000 compounds. About 1,900 (0.58%) were called active. Not shown: some 4% with an inconclusive outcome. The list is a sample of the results. Entries with a potency or affinity are not part of this list. Values without a mark were called inactive. No stated cut-off is given here; in the data, inconclusive means inhibition above about 70% without an active follow-up result; inactive means below that.
# Assay: M. tuberculosis growth inhibition, HTS (AID 449762);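 further: bacterial growth assessed after seven days of incubation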
# Details: M. tuberculosis H37Rv growth inhibition, 7H9 media; at 25 µM; stronger effect = higher value
row,SMILES,inhibition [%]
1,CN(CC(=O)NCc1ccccc1)S(=O)(=O)c1cnc[nH]1,2.4
2,Cc1cc(C)cc(OCC(=O)OCC(=O)NC2CCCCCC2)c1,2.47
3,CSc1ncnc2c1cnn2-c1ccc(C)cc1C,6.4
4,Cc1ccc(-n2ncc3c(SCC(=O)Nc4cc(C)on4)ncnc32)c(C)c1,-4.04
5,O=C(NCc1cccnc1)C1CCCN(S(=O)(=O)c2ccc(Cl)cc2)C1 (configuration not stated),-6.29
6,O=[N+]([O-])c1cc(-c2nnc(N3CCOCC3)c3ccccc23)ccc1N1CCOCC1,0.47
7,Cc1ccc(NC(=O)CCc2c[nH]c3ccccc23)nc1,1.19
8,Cc1ccnc(NC(=O)CCCc2c[nH]c3ccccc23)c1,-0.54
9,O=C(CN(C(=O)CSc1nc2ccccc2o1)c1ccccc1)NC1CCCCC1,-0.41
10,CNc1c(C(=O)O)ccc2c1C(=O)c1ccccc1C2=O,9.33
11,COc1ccc2c(c1O)C(=O)c1ccccc1C2=O,-7.89
12,CCc1nc(SCC(=O)Nc2ccnc3ccccc23)n[nH]1,-7.48
13,Cc1cc(=O)oc2cc(Oc3ccc([N+](=O)[O-])cc3[N+](=O)[O-])ccc12,50.5
14,Cc1c(C)c2ccc(Oc3ccc([N+](=O)[O-])cc3C(F)(F)F)c(C)c2oc1=O,7.78
15,CN(c1ccccc1)S(=O)(=O)c1ccc(C(=O)OCC(=O)NC(N)=O)cc1,1
16,COc1ccc(-c2c(C(=O)O)c(C(=O)O)c3n2CCC3)cc1,0.3
17,Cc1ccc(CSc2ncn(-c3ccccc3)n2)cc1,-2.76
18,CC(C)(C)c1ccc(NC(=O)CCNC(=O)c2ccco2)cc1,1.96
19,Cc1cc(C)c(S(=O)(=O)Nc2ccc(Cl)cn2)c(C)c1,2.9
20,CCN(CC(=O)Nc1ccccc1OC)C(=O)CCOc1ccc(C(C)(C)C)cc1,-2.92
21,O=[N+]([O-])c1cc(S(=O)(=O)N2CCCCC2)ccc1NCCN1CCOCC1,-0.42
22,O=C(Nc1cccc(-c2ccc(N3CCCCC3)nn2)c1)C(F)(F)F,5.09
23,CCC(=O)Nc1cccc(-c2ccc(N3CCCCC3)nn2)c1,2.67

row,SMILES,inhibition [%]
1,COc1cccc(C(=O)/C=C/Nc2ccc(S(=O)(=O)Nc3nc(C)cc(C)n3)cc2)c1,1.1
2,FC(F)(F)c1cc(CCN2C(=S)NC[C@@H]2c2ccccc2)cc(C(F)(F)F)c1,-1.12
3,O=C1NC[C@H](c2ccccc2)N(CCc2cc(C(F)(F)F)cc(C(F)(F)F)c2)C1=O,2.8
4,CN(C)S(=O)(=O)c1cccc(NC(=O)c2ccc(OC(F)(F)F)cc2)c1,5.44
5,O=C(O)C1=C[C@H](c2coc3ccccc3c2=O)C[C@H](OCCCCO)O1,-1.88
6,CCOC(=O)N1CCN(C(=O)/C(=C/c2ccc(OC)cc2)NC(=O)c2ccccc2)CC1,1.93
7,O=C(CN1CCC(C(O)(c2ccccc2)c2ccccc2)CC1)Nc1cc(Cl)ccc1Cl,54.5
8,Cc1cc(Cl)ccc1NC(=O)CN1CCC(C(O)(c2ccccc2)c2ccccc2)CC1,46
9,COCCCNC(=O)c1ccc(-c2csc(C)n2)cc1,2.89
10,Cc1ccc(NC(=O)CN2CCOCC2)cc1S(=O)(=O)N1CCCCC1,-0.79
11,COCCN(C(=O)COC(=O)CCc1ccc(OC)cc1)c1c(N)n(Cc2ccccc2)c(=O)[nH]c1=O,-4.28
12,CCCNC(=O)c1ccc2c(=O)n(Cc3ccco3)c(=S)[nH]c2c1,4.3
13,Cc1ncoc1C(=O)N1CCCC(C(=O)c2ccc(-c3ccccc3)c(F)c2)C1 (configuration not stated),10.4
14,COc1ccc2cc(C(=O)C3CCCN(C(=O)c4cncs4)C3)ccc2c1 (configuration not stated),0.43
15,Cc1ccc(NC(=O)NCc2ccncc2)cc1Cl,4.38
16,Cc1cc(C)c(NC(=O)CN(C)CC(=O)Nc2cccc(S(=O)(=O)N(C)c3ccccc3)c2)c(C)c1,1.14
17,CN(CC(=O)Nc1ccccc1Cl)C(=O)CSc1ncc(C(F)(F)F)cc1Cl,3.84
18,Cc1cc(Cl)ccc1NC(=O)COC(=O)c1cc([N+](=O)[O-])ccc1N1CCOCC1,-0.98
19,N#CCCn1cc(C(=O)NCc2ccccc2)c(-c2ccc3c(c2)OCCO3)n1,-3.92
20,CN(C)S(=O)(=O)c1ccc(C(=O)Nc2nnc(-c3ccco3)o2)cc1,70.1
21,CCN(c1ccccc1)S(=O)(=O)c1ccc(C(=O)Nc2nnc(-c3ccco3)o2)cc1,12.1
22,O=C(NCCNC(=O)c1ccc(Cl)cc1Cl)c1ccco1,2.57
23,O=C(O)c1cnn2cc(-c3[nH]ncc3[N+](=O)[O-])cnc12,0.22

row,SMILES,inhibition [%]
1,Cc1cccc(N2CC(C(=O)Nc3nccs3)CC2=O)c1C (configuration not stated),4.15
2,CCOC(=O)C1(Cc2ccc(Cl)cc2)CCN(C(=O)c2cnc(C)cn2)CC1,-0.58
3,Cn1cc(CNC(=O)C2CCC(=O)N(Cc3cccc(C(F)(F)F)c3)C2)cn1 (configuration not stated),-6.46
4,CSc1ccc(CNC(=O)C2CCC(=O)N(Cc3cccc(F)c3)C2)cc1 (configuration not stated),-1.72
5,Cc1ccc2nc(NCc3ccccc3)c(C=O)c(=O)n2c1,2.81
6,C[C@H](NC(=O)NCc1ccc(F)cc1)C(=O)O,-0.83
7,COc1ccc(C(=O)n2c(N)nc3ccccc32)cc1OC,44.1
8,Nc1nc2ccccc2n1C(=O)c1cccs1,10.2
9,c1cc2c3c(cccc3c1)C(N1CCOCC1)=N2,-3.61
10,c1cc2c3c(cccc3c1)C(N1CCCCC1)=N2,-4.9
11,Cc1cc(NC(=O)CSc2cn(CCNC(=O)c3ccc(Cl)cc3)c3ccccc23)no1,-7.12
12,O=[N+]([O-])c1ccc(-c2nc(NCC3CCCO3)c3ccccc3n2)cc1 (configuration not stated),2.21
13,c1cncc(-c2nc(NCC3CCCO3)c3ccccc3n2)c1 (configuration not stated),6.22
14,C=CCN1C(=O)C(CC(=O)Nc2ccc(OC)cc2)N(Cc2ccco2)C1=S (configuration not stated),-5.03
15,O=C(O)CCNS(=O)(=O)c1ccccc1C(F)(F)F,-11.5
16,c1ccc(NCCCNc2ccccc2)cc1,2.48
17,COc1cc(CNc2ncn[nH]2)cc(Br)c1OC,-1.3
18,Cc1ccc(Cn2ccc(=O)c(OCc3ccccc3)c2C)cc1,-1.87
19,Cc1c(OCc2ccccc2)c(=O)ccn1Cc1ccccc1,18
20,CC1(CCc2ccccc2)NC(=O)N(CC(=O)N2CC(=O)Nc3ccccc32)C1=O (configuration not stated),-6.43
21,Cc1cc(NC(=O)Cn2cnc3sccc3c2=O)no1,-4.01
22,O=C(O)c1ccccc1C(=O)N1N=C(c2ccccc2)CC1c1ccccc1O (configuration not stated),0.11
23,C=CCSc1nnc(COc2ccc(=O)n(-c3ccccc3)n2)n1CC,1.1

row,SMILES,inhibition [%]
1,CCC(=O)Nc1nc2nc(C)cc(=O)n2[nH]1,-0.66
2,Cc1cc(=O)n2[nH]c(NCc3c(F)cccc3Cl)nc2n1,11.1
3,Cc1ccc2nc(Nc3ccc(Cl)cc3)c3nncn3c2c1,7.65
4,O=C(NCCc1ccccc1)[C@@H]1CC=C[C@@H]2CCN(Cc3ccccc3)C(=O)[C@@H]21,1.96
5,COc1ccc(CN2CC[C@H]3C=CC[C@@H](C(=O)NCCc4ccccc4)[C@H]3C2=O)cc1OC,-2.75
6,C=C(Cl)CSC(=S)N(CC)CC,14
7,CCN(CC)C(=S)SCC(=O)c1ccccc1,3.47
8,CCOC(=O)C1CCN(C(=O)CCc2nnc3ccc(N4CCC(C)CC4)nn23)CC1,1.94
9,CCC(C)(C)NC(=O)C(C)OC(=O)c1nsc(Cl)c1Cl (configuration not stated),-2.01
10,O=C(N/N=C/c1ccco1)c1cc(-c2ccc3ccccc3c2)n[nH]1,14.2
11,Cc1ccc(-c2cc(C(=O)N/N=C/c3ccco3)[nH]n2)cc1,-2.14
12,CN(C)C(CNC(=O)c1coc2ccccc2c1=O)c1ccccc1 (configuration not stated),8.82
13,COC(=O)C1=C(c2ccc(OCc3ccccc3)cc2)C[C@@H]2CC[C@H]1N2C(=O)NCc1ccccc1,-9.3
14,COC(=O)C1=C(c2ccc(OCc3ccccc3)cc2)C[C@@H]2CC[C@H]1N2C(=O)NCCCc1ccccc1,-6.15
15,COc1ccc(CNC(=O)c2ccc(S(=O)(=O)NCc3ccco3)cc2)cc1,9.2
16,CCN(CC)C(=O)Cc1c(OC)ccc2cc(Br)ccc12,-2.55
17,COc1ccc2cc(Br)ccc2c1CC(=O)N(C)C,8.82
18,O=C(Nc1ccccc1C(F)(F)F)c1ccc2nccnc2c1,-5.96
19,Brc1ccc(/C=N/Nc2nncc(-c3ccccc3)n2)o1,-1.56
20,CC(=O)c1ccc(N2CCN(C(=O)C3CCN(S(=O)(=O)Cc4ccccc4)CC3)CC2)cc1,-3.28
21,Cc1ccc(C(=O)Nc2cccc(C(F)(F)F)c2)cc1NC(=O)c1[nH]cnc1C(N)=O,1.02
22,Cc1ccc(C(=O)Nc2cccc(C(F)(F)F)c2)cc1Nc1cnccn1,0.61
23,COc1ccc(CN(Cc2ccccn2)S(=O)(=O)c2ccc(-n3cnnn3)c(OC)c2)cc1,-8.37
